These results are taken from PubChem BioAssay.

Active and inactive are the calls of the source.

Test [1] can be described thus: binders of probe aFSTL3 on microarray, primary screen, stem cell growth factor project, biochemical, small-molecule microarray, fluorescence 635/667 (AID 1064).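 Further: measures binding of the biotinylated anti-FSTL3 antibody to printed compounds.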 The note with it: higher = more signal.
Test [2] can be described thus: binders from COS7 lysate, DM2A8 probe, primary screen, torsin A project, cell lysate, small-molecule microarray, fluorescence 635/667 (AID 1065). To be noted: higher = more signal, COS7 lysate expressing mutant human TOR1A.
Test [3] is described as follows: binders of probe aFGF2 on microarray, primary screen, stem cell growth factor project, biochemical, small-molecule microarray, fluorescence 635/667 (AID 1067).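 Further: measures binding of biotinylated aFGF2 protein to printed compounds on slides; z-score merges feature fluorescence and signal-to-noise across triplicate slides.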 To be noted: higher = more signal.
A short description of test [4]: binders of probe aFGF10 on microarray, primary screen, stem cell growth factor project, biochemical, small-molecule microarray, fluorescence 635/667 (AID 1071).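 Further: score merges 667 nm spot intensity and signal to noise from triplicate slides.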 The note with it: higher = more signal.
The target of test [5] is Neurogenic locus notch homolog protein 2 (Homo sapiens) (UniProt Q04721). Description: Notch2 binders on small-molecule microarrays, primary screen, biochemical, small-molecule microarray, 635 nm fluorescence, stem cell growth factors (AID 1073). The note with it: Notch2 binding, higher = more signal.
Test [6] has as its target Pro-neuregulin-1, membrane-bound isoform (Homo sapiens) (UniProt Q02297). Description: NRG1 binders on small-molecule microarrays, primary screen, psychiatric disease protein project, biochemical, small-molecule microarray, fluorescence 635/667 (AID 1075).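 Further: score combines 667 nm spot fluorescence with signal to noise.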 The note with it: NRG1 binding, 635 nm fluorescence, higher = more signal.
In test [7] the test system is Neuregulin-1 EGF-like domain. Kind of test: binders of neuregulin-1 EGF-like domain, primary screen, biochemical, small-molecule microarray, 635 nm fluorescence (AID 1081).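 Further: binding of the protein to compounds printed on small-molecule microarray slides.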 The note with it: small-molecule microarray binding, higher = more signal.
The nature of test [8]: FRG1 promoter luciferase signal modulators, primary screen, FRG1 inhibition for FSHD, cell-based, C2C12 myotubes, firefly/Renilla luciferase, luminescence (AID 1084). To be noted: higher = more signal, called active from +8 up or from −8 down.
Test [9] can be described thus: binders of probe aFST on microarray, primary screen, stem cell growth factor project, biochemical, small-molecule microarray, fluorescence 635/667 (AID 1086).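 Further: score merges 667 nm fluorescence with signal-to-noise of each printed compound spot.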 To be noted: higher = more signal.
Test [10] is described as follows: binders of probe aHhip on microarray, primary screen, stem cell growth factor project, biochemical, small-molecule microarray, fluorescence 635/667 (AID 1087).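 Further: score merges spot fluorescence at 667nm with spot signal to noise ratio.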 The note with it: higher = more signal.
Test [11] relates to PRMT1 (protein arginine N-methyltransferase 1). Description: PRMT1 binders on small-molecule microarrays, primary screen, biochemical, small-molecule microarray, 635 nm fluorescence (AID 1088).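 Further: binding of Prmt1 protein to compounds spotted on small-molecule microarray slides.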 The note with it: small-molecule microarray binding, higher = more signal.
Test [12] is described as follows: yeast growth modulation, basal conditions, primary screen, YJM789 clinical isolate, OD600, 24 h (AID 1089).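 Further: growth of clinical yeast isolate S. cerevisiae YJM 789 seeded 1000 cells per well; test concentration not given here.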 To be noted: S. cerevisiae YJM789 growth, higher = more signal, called active from +8 up or from −8 down.
Test [13] is described as follows: fission yeast growth modulation, primary screen, strain 972, OD600, 24 h, no modulator (AID 1090).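 Further: basal condition with compound alone and no growth modifier present; test concentration not given here.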 The note with it: S. pombe 972 growth, higher = more signal, called active from +8 up or from −8 down.
Test [14] can be described thus: S. cerevisiae growth modulation with rapamycin, primary screen, strain BY4716, OD600, 96 h (AID 1091). Further: test concentration not given here. To be noted: higher = more signal, called active from +8 up or from −8 down.
For test [15], the target named is Torsin-1A-interacting protein 2 (Homo sapiens) (UniProt Q8NFQ8). Kind of test: LULL1 binders on small-molecule microarray, primary screen, cell lysate, human LULL1 lysate, 635/667 nm fluorescence (AID 1092).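 Further: probe is lysate of COS7 cells overexpressing human LULL1; score merges per-feature 667 nm fluorescence with signal-to-noise.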 To be noted: hLULL1 lysate binding, 635 nm fluorescence, higher = more signal.
Test [16] can be described thus: E. coli growth modulation, two-sided OD650, primary screen, E. coli filamentation project, strain DRC41, 24 h (AID 1093).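 Further: MC1000 strain lacking acrAB efflux and sulA so SOS filamentation is blocked; test concentration not given here.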 The note with it: OD650, 24 h, higher = more signal, called active from +8 up or from −8 down.
Test [17] can be described thus: small-molecule microarray binders of probe aLefty2, primary screen, biochemical, biotinylated probe, 635/667 nm fluorescence (AID 1094).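 Further: score merges spot fluorescence near 667 nm with spot signal-to-noise ratio.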 To be noted: higher = more signal.
The test system of test [18] is Noggin (protein binding on small-molecule microarray). Description: Noggin binders on small-molecule microarray, primary screen, biochemical, 635/667 nm fluorescence (AID 1095).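 Further: score merges 667 nm feature fluorescence with signal to noise over triplicate slides.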 The note with it: 635 nm fluorescence, higher = more signal.
Test [19] concerns the target Neurogenic locus notch homolog protein 3 (Homo sapiens) (UniProt Q9UM47). Kind of test: NOTCH3 binders on small-molecule microarray, primary screen, biochemical, 635/667 nm fluorescence (AID 1096). The note with it: NOTCH3 binding, 635 nm fluorescence, higher = more signal.
Test [20] can be described thus: small-molecule microarray binders of probe aEGFR, primary screen, biochemical, biotinylated probe, 635/667 nm fluorescence (AID 1097).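 Further: probe is a biotinylated anti-EGFR antibody binding compounds printed on slides; score combines fluorescence near 667 nm and signal to noise of each spot.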 To be noted: higher = more signal.

Sequence of Torsin-1A-interacting protein 2 (Homo sapiens) (Q8NFQ8 whole entry, looked up): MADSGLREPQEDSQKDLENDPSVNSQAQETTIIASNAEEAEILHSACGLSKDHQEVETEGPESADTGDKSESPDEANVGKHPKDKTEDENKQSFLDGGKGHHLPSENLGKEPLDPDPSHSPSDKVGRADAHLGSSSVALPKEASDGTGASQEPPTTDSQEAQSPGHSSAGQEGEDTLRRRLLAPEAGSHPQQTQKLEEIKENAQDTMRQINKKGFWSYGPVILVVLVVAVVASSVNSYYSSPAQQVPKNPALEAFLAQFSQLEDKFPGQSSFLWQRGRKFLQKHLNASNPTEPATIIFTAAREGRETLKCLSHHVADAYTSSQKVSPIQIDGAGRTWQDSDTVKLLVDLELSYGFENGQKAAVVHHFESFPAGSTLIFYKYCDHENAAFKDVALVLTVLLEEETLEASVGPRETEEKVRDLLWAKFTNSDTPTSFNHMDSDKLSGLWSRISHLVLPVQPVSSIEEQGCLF
Sequence of Pro-neuregulin-1, membrane-bound isoform (Homo sapiens) (Q02297 whole entry, looked up, the tested form may be a part, canonical isoform): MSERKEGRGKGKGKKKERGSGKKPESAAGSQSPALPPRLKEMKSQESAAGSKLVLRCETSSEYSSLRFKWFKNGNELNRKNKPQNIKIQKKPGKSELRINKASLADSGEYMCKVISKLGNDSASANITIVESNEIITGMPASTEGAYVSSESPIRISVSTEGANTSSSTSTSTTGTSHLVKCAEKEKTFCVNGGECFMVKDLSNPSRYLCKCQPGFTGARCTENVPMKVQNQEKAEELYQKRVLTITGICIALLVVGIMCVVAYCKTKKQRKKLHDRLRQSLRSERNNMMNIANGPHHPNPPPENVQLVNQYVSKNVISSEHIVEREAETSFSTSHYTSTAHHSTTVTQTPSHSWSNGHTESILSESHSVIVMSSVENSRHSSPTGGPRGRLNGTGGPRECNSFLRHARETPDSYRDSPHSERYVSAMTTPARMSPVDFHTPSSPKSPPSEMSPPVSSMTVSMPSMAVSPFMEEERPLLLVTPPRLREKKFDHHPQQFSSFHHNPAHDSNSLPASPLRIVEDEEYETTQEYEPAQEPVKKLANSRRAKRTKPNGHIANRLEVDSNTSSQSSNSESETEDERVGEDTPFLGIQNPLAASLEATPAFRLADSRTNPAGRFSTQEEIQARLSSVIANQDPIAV
Sequence of Neurogenic locus notch homolog protein 2 (Homo sapiens) (Q04721 whole entry, looked up, canonical isoform): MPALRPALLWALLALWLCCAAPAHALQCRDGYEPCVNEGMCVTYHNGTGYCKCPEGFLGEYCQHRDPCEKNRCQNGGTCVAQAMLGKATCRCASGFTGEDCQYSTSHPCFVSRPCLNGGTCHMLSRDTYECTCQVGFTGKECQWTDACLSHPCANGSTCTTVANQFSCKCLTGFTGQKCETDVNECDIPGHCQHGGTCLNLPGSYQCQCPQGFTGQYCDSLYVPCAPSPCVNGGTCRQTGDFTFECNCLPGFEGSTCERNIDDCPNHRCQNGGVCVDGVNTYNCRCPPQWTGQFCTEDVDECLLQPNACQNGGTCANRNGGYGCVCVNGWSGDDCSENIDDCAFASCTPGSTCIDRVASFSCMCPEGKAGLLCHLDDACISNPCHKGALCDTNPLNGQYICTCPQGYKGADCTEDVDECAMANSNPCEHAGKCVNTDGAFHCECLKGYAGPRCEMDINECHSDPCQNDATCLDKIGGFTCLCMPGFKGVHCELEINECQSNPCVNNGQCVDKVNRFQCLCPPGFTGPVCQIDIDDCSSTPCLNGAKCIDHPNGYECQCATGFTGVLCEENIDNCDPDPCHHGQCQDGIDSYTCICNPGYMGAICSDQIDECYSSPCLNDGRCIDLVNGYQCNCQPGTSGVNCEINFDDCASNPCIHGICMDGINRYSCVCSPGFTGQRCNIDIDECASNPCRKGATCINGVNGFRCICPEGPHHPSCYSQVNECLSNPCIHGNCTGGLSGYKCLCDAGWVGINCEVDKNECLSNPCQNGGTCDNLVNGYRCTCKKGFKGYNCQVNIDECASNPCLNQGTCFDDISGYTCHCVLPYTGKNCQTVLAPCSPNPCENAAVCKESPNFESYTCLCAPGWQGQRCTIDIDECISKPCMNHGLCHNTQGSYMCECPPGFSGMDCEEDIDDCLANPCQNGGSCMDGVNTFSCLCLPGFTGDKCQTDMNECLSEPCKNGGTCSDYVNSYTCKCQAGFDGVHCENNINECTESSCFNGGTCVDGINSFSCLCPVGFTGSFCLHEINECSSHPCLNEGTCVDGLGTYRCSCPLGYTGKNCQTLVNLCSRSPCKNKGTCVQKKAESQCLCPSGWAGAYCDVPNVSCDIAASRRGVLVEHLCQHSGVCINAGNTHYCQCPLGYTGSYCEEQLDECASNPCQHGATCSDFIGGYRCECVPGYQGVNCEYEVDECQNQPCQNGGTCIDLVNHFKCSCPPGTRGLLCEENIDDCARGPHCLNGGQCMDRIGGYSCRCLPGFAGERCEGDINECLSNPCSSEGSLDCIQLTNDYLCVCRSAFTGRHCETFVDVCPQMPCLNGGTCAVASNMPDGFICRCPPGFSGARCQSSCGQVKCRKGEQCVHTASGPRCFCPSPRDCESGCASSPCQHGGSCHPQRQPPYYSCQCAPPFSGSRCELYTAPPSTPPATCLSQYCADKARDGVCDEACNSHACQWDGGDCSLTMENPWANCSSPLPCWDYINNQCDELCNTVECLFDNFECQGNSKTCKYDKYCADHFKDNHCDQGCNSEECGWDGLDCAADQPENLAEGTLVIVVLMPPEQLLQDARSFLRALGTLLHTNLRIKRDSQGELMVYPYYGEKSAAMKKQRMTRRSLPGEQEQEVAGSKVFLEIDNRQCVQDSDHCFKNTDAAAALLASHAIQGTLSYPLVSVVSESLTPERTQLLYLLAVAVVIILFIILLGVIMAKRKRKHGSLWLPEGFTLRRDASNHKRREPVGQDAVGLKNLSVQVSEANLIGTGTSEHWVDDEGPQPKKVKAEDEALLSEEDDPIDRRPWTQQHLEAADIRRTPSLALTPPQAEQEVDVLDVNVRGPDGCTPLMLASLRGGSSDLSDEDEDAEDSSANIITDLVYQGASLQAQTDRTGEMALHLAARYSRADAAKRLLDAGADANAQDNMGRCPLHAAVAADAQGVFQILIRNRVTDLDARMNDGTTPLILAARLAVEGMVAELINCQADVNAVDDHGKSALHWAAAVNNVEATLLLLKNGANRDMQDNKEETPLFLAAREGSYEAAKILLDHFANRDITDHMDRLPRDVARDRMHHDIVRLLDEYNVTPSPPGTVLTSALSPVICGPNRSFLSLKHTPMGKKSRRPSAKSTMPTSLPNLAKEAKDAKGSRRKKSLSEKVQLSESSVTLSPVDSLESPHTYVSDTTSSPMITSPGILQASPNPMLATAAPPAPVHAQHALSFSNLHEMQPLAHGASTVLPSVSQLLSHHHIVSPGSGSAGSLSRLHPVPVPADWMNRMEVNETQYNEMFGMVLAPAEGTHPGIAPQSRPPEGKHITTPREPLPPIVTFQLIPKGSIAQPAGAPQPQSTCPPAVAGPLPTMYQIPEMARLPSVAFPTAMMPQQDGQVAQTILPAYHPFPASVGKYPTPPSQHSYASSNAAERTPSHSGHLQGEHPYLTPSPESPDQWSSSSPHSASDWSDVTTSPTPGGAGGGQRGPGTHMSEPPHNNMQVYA

On to `CC(C)(C)OC(=O)CC[C@@]1(C(=O)NCCN2CCOCC2)N=C(c2ccc(OCCCO)cc2)O[C@@H]1c1ccccc1CN=[N+]=[N-]`, for which the composite z-score in test [1] was 0.202; in [2] it was 0.213; in [3] it was 0.0154; in [4], 0.167; in [5], 0.422; in test [6], 1.54. Moreover, the composite z-score was 0.914 in [7]; 0.157 in test [9]; 0.0106 in test [10]; 1.09 in [11]; 2.96 in [15]; -0.0152 in test [17]. Also, the composite z-score is 0.167 in test [18], 0.461 in test [19] and -0.0479 in test [20]. For the same molecule, the z-score in [8] was 5.92 (inactive); in [12] it was -0.865 (inactive); in test [13], 0.258 (inactive); in test [14] it was -1.3 (inactive); in [16], -1.07 (inactive).

On to `C=C(C)[C@@H]1CC=C(C(O)C2C=CC3C(=O)N(c4ccccc4)C(=O)C3N2Nc2ccc([N+](=O)[O-])cc2)CC1` (stereo not given in full), for which the composite z-score is -0.308 in [1]; 0.356 in test [2]; -0.0784 in test [3]; 1.05 in test [4]; 1.61 in [5]; 1.07 in test [6]. Besides, the composite z-score in test [7] was 1.24; in [9] it was 1.57; in test [10], 0.167; in [11], 1.55; in test [15], 3.57; in test [17] it was -0.0357. The composite z-score in test [18] was 0.939; in test [19], 1.05; in [20] it was -0.0435. For the same molecule, the z-score in [8] was -0.0111 (inactive); in test [12] it was -0.0158 (inactive); in [13] it was 0.348 (inactive); in test [14] it was 3.6 (inactive); in test [16], -1.96 (inactive).

With `CC(C)C(=C=CC[C@H](O)c1ccccc1OCCO)C[C@H](O)COCc1ccccc1`, the composite z-score in test [1] was -0.322; in test [2], -0.0849; in test [3], -0.136; in test [4], 0.483; in test [5], -0.284; in test [6] it was 0.294. For the same molecule, the composite z-score is 0.767 in [7]; -0.064 in test [9]; -0.0994 in test [10]; 0.251 in test [11]; 2.8 in test [15]; -0.187 in test [17]. Also, the composite z-score is -0.0604 in test [18], -0.287 in test [19] and -0.13 in test [20]. Besides, the z-score in [8] is -0.843 (inactive); in test [12] it was -0.024 (inactive); in test [13], -1.26 (inactive); in test [14] it was -0.501 (inactive); in test [16], -0.0543 (inactive).

Take `Cc1ccc(C(C)CC(O)C2C=CC3C(=O)N(C)C(=O)C3N2Nc2ccccc2)o1` (stereo not given): the composite z-score in [1] was -0.138; in [2] it was 0.0897; in test [3], 0.0876; in [4], 0.75; in test [5] it was 1.44; in test [6], 0.812. For the same molecule, the composite z-score in [7] is 1.09; in [9], 1.44; in test [10] it was -0.0994; in [11], 1.55; in [15], 0.788; in [17], 0.0997. In addition, the composite z-score in test [18] is 0.555; in [19], 1.07; in test [20], -0.0167. The z-score is 0.651 (inactive) in test [8]; 0.121 (inactive) in test [12]; 0.388 (inactive) in test [13]; 0.651 (inactive) in test [14]; -1.47 (inactive) in test [16].

As to `COC(=O)[C@@]1(Cc2ccccc2)N=C(c2ccc(OCCCO)cc2)O[C@H]1c1ccccc1CN=[N+]=[N-]`, the composite z-score in [1] is 0.261; in test [2] it was 0.0296; in [3], -0.0529; in test [4], 0.0585; in test [5], 0.33; in test [6], 1.02. For the same molecule, the composite z-score in test [7] is 0.666; in test [9], 0.226; in test [10], -0.41; in [11] it was 1.55; in test [15], 2.27; in test [17] it was -0.0747. The composite z-score came to 1.05 in [18], 0.129 in test [19] and 0.0267 in test [20]. The z-score in test [8] was -2.6 (inactive); in test [12] it was -0.605 (inactive); in test [13] it was -0.129 (inactive); in [14], 29.9 (active); in test [16] it was 1.62 (inactive).
